D3 antag: blocks the human D3 dopamine receptor; P35462; D3R cells, DiscoveRx beta-arrestin luminescence, antagonist mode; stronger effect = lower value; max response, negative = inhibition, %; 2.5% of 360,000 active; in the data active = max response below about -50%; inconclusive = no clear call, values can overlap the other calls; note: % is set by controls: 0 for no effect and ±100 for the full control effect
Target sequence (P35462 whole entry, looked up): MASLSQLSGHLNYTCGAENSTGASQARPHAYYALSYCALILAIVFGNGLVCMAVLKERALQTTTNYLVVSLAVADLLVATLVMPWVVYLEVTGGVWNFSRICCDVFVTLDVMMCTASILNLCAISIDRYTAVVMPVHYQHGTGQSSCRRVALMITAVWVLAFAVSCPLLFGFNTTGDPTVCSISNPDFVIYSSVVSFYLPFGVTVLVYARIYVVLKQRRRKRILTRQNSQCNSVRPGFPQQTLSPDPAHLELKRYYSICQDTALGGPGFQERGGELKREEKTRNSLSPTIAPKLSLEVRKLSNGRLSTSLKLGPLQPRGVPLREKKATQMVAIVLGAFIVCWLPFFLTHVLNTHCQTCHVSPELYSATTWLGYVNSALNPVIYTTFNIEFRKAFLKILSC
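Cells plated overnight at 1500 cells/well, then exposed to library compounds with dopamine controls for 90 minutes at 37 degrees C. DiscoveRx reagent added for 30–60 minutes at room temperature; luminescence read, quantitative HTS format.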
DRD3 agonist: activates the human D3 dopamine receptor | 0.58% of 410,000 active | max activation, % | D3R DiscoveRx beta-arrestin cells, luminescence, 90 min | P35462 | AID 652048; in the data active = max activation above about 30%; note: 0% is about no effect
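Cells at 1500/well, incubated overnight, then treated with pinned compounds (dopamine as control) for 90 min at 37 degrees C. DiscoveRx reagent added for 30 - 60 minutes at room temperature; luminescence read.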
TDP1 cell CPT: growth inhibition of DT40 Tdp1-/-;hTDP1 cells with camptothecin (screen for TDP1 inhibitors) | chicken DT40 Tdp1-/-;hTDP1 cells + 20 nM CPT, ATP luminescence, 48 h | Potency, µM (titrated, usually from 46.2 µM), inactives show top-dose activity change, negative = growth inhibition, usual class: inhibitors | 12% of 420,000 active; note: potency is the fitted concentration of half-maximal effect; % is set by controls: 0 for no effect and ±100 for the full control effect; nearly all actives have a fitted effect of over 55% in size
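Chicken DT40 Tdp1-/- cells stably complemented with human TDP1 were seeded at 400 cells/well in medium containing 20 nM camptothecin, exposed to pin-transferred compounds, and grown at 37 °C for at least 48 hr. Viability was read as ATP luminescence.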
ClpP mod: qHTS Assay for Activators of ClpP; 1.9% of 340,000 active; purified B. subtilis ClpP, FRET peptide cleavage, 20 min; ATP-dependent Clp protease proteolytic subunit (Bacillus subtilis (strain 168)), P80244; Potency, µM (top dose mostly 57.5 µM), without a hit: at the highest dose activity change, negative = active; active = well fitted falling curve with a large enough effect; inconclusive = small, poorly fitted or top-dose-only effect; inactive = no such curve, though single readings can be large or run the other way; note: potency is the fitted concentration of half-maximal effect; the source files actives as falling curves though it sought activators and does not explain the sign; nearly all actives have a fitted effect of over 65% in size
Target sequence (P80244 whole entry, looked up): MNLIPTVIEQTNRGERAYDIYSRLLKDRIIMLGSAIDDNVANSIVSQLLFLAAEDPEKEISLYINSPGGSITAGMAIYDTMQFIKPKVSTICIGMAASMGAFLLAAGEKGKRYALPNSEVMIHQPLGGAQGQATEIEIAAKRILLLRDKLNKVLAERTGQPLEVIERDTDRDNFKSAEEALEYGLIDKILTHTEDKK
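ClpP 10 microg/mL final, pH 8 Tris/KCl buffer with BSA, glycerol, Tween-20; compound pinned in; FRET-FV substrate; RT 20 min; Ex320/Em430; ΔFRET vs ADEP 5.8 microM, DMSO, no enzyme.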
IL1B secr inh: blocks inflammasome-driven IL-1 beta release. THP-1 LPS/ATP IL-1B secretion, AlphaLISA, 16 h; stronger effect = lower value. activity change, % at 57.5 µM. 4.7% of 360,000 active; in the data active = activity change below about -50%; inconclusive = mostly about -30% to -49%; note: % is set by controls: 0 for no effect and ±100 for the full control effect
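Secreted IL-1B measured by AlphaLISA bead assay after 16 h compound exposure of THP-1 cells; compounds (final up to 57.5 uM) added 1 h before LPS (250 ng/mL) and ATP (1.25 mM) stimulation; lower signal means less secretion.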
TDP1 cell noCPT: qHTS for Inhibitors of human tyrosyl-DNA phosphodiesterase 1 (TDP1): qHTS in cells in absence of CPT | DT40 Tdp1-/- hTDP1 cells, no CPT, ATP luminescence, 48 h | Potency, µM (series often up to 46.2 µM), for the others: at the highest dose activity change, negative = growth inhibition, hits mostly inhibitors | 15% of 420,000 active; note: potency is the fitted concentration of half-maximal effect; % is set by controls: 0 for no effect and ±100 for the full control effect; nearly all actives have a fitted effect of over 55% in size
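DT40 Tdp1-/-;hTDP1 cells, no CPT (DMSO vehicle only), 400 cells/well; compounds pin-transferred; ≥48 hr, 37 °C; CellTiter-Glo 30 min RT dark, luminescence read.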
Numbers without * were called inactive; u = inconclusive; x = no result shown. In the library only some 21% were active in any assay of this set; here they are far more common. Unless noted, calls come from the whole dose curve; as a rule, active = well fitted inhibition curve with a large enough effect; inconclusive = small, poorly fitted or top-dose-only effect; inactive = flat fitted curve, though single readings scatter.

SMILES	D3 antag	DRD3 agonist	TDP1 cell CPT	ClpP mod	IL1B secr inh	TDP1 cell noCPT
Cc1ccc(-c2c(C)cc3oc(=O)cc(-c4ccccc4)c3c2C)cc1	22.5	13.1	u	-7.4%	40.5	23.1µM*
COC(=O)c1cccc(Nc2c3c(nc4ccccc24)CCC3)c1	-17.5	-13.3	7.31µM*	-1.5%	-97.5*	10.3µM*
COc1ccc(F)cc1-c1cc(C(=O)NCc2cc(C(F)(F)F)cc(C(F)(F)F)c2)[nH]n1	-14.2	-7.2	18.4µM*	u	-12.0	u
COc1cccc(CNc2ccc(N3CCCCC3)cc2)c1OC	2.7	3.8	25.9µM*	1.9%	-3.4	u
CC(=O)Nc1cc(C(=O)c2ccccc2)ccc1N1CCOCC1	-10.7	-3.0	-18.6%	35.5µM*	-24.9	u
Cc1ccc(-c2cc(C(F)(F)F)nc(SCC(=O)c3cccc([N+](=O)[O-])c3)n2)cc1	-8.0	-3.3	u	-0.6%	-53.3*	u
C#CCOCCOCCOCCNc1nc(N2CCOCC2)nc(N2CCN(C(=O)[C@H](CCC(=O)O)n3cc(C(N)[C@H](C)CC)nn3)CC2)n1 (stereo partly drawn)	2.3	16.3	4.1%	0.1%	16.9	1.0%
COc1ccc(C(NC(=O)C2CCN(CCc3ccccc3)CC2)c2ccccn2)cc1 (stereo not drawn)	-75.4*	-18.5	-4.4%	2.5%	-0.1	-5.6%
COc1ccc(CNC[C@H]2O[C@@H](n3ccc(=O)[nH]c3=O)[C@H](O)[C@@H]2O)cc1OC	-58.7*	-6.2	-13.9%	-0.4%	-22.2	-61.7%
CC1CCCN(C(=O)c2ccc(Cl)c(S(=O)(=O)N3CCCCCC3)c2)C1 (stereo not drawn)	-19.3	0.9	u	-3.7%	-7.4	18.4µM*
CCOC(=O)c1c(NC(=O)C(C)N2CCN(C(=O)c3ccco3)CC2)sc2c1CCCC2 (stereo not drawn)	-16.5	6.0	14.6µM*	u	-56.8*	16.4µM*
O=S(=O)(c1ccccc1)N1CCCC1c1cccs1 (stereo not drawn)	-7.3	11.9	u	x	41.7	11.6µM*
O=C(Nc1ccc(C(=O)OCc2cc(=O)n3nc(C4CC4)sc3n2)cc1)c1ccccc1	x	-2.4	-18.8%	-4.5%	x	-20.8%
c1ccc2c(Nc3ccc4c(c3)OCCO4)c3c(nc2c1)CCCC3	1.0	-9.6	4.61µM*	x	-134.3*	16.4µM*
COc1ccc(CC(=O)N2CCN(c3ccc(C4=NNC(=O)CC4C)cc3)CC2)cc1 (stereo not drawn)	11.6	0.7	u	28.2µM*	-7.6	u
CC(=O)Nc1ccc(C(=O)OCC(=O)N(c2ccccc2)C2CCCCC2)cc1	18.9	13.8	u	1.2%	-27.1	23.1µM*
Nc1nc(-c2nonc2N)no1	-0.4	4.1	2.0%	x	-9.2	0.4%
Cc1c(Br)c(O)c(Br)c2sc(=O)oc12	-19.2	-5.8	-0.6%	-2.7%	0.2	16.3%
CCOc1ccc(/C=C2\SC(=S)N(CC(=O)N(CCO)C(C)(C)C)C2=O)cc1	-11.3	-7.8	u	x	-123.3*	u
Cc1ccc(C(=O)N2CCc3cc(CNC(=O)COc4ccccc4)ccc32)cc1	x	-11.4	13µM*	-1.0%	x	11.6µM*
CC(=O)N1CCN(S(=O)(=O)c2cccc(C(=O)OCC(=O)N3CC(=O)Nc4ccccc43)c2)CC1	-1.2	-5.8	7.8%	x	24.1	-18.0%
COC(=O)c1ccc(N2CCN(c3ccccc3)CC2)nc1	-8.0	1.1	1.0%	u	12.0	1.0%
CC(=O)c1ccc(Nc2nc(-c3sc(C)nc3C)cs2)cc1	24.2	3.4	2.06µM*	u	1.0	1.84µM*
COc1ccc(/C=N/n2c(=O)[nH]c3c([nH]c4ccc(F)cc43)c2=O)cc1CN1CCCCC1	14.2	-4.0	15.8%	-7.6%	0.5	-10.1%
COCCCn1[nH]c2c3c(ccc2c1=O)C(=O)c1ccccc1C3=O	u	-11.7	16.4µM*	0.3%	-17.6	16.4µM*
SMILES	D3 antag	DRD3 agonist	TDP1 cell CPT	ClpP mod	IL1B secr inh	TDP1 cell noCPT
O=C(O)c1ccc(NC(=O)c2cccc(N3C(=O)C4C5CCC(C5)C4C3=O)c2)cc1 (stereo not drawn)	0.0	-1.5	4.5%	25.1µM*	13.8	-2.1%
COC(=O)c1[nH]c2cc(C)ccc2c1NC(=O)CN1CCCc2ccccc21	-4.5	-10.2	u	-8.5%	-26.5	25.9µM*
c1ccc(C(c2nnnn2C2CCCC2)N2CCN(c3nc4ccccc4s3)CC2)cc1 (stereo not drawn)	-11.3	3.2	u	-1.9%	-1.5	u
Cc1noc(C)c1S(=O)(=O)N1CCCC(C(=O)c2cccc(OC(C)C)c2)C1 (stereo not drawn)	3.5	9.7	1.7%	u	21.7	u
COc1cccc(Nc2ncnc3sccc23)c1	-12.6	-11.9	u	x	8.3	u
O=[N+]([O-])c1ccc(S(=O)(=O)NN=Cc2ccc3c(c2)OCO3)cc1	u	-15.3	-4.0%	x	-6.9	-5.0%
O=[N+]([O-])c1cccc2nc(-c3ccccc3)c(-c3ccccc3)nc12	-5.4	-21.0	u	0.9%	-12.1	u
COc1ccc(C(=O)N2CC(=O)Nc3ccc(C)cc3C2c2ccccc2)cc1OC (stereo not drawn)	x	3.9	u	-2.0%	x	u
COc1cccc(-c2nnc3n(Cc4ccc(C)cc4)c(=O)c4ccccc4n23)c1O	x	0.3	u	0.0%	x	25.9µM*
O=C(Nc1ccccc1)c1ccc(NCc2cccnc2)c(S(=O)(=O)N2CCOCC2)c1	-13.1	-10.0	-21.3%	-16.3%	-9.5	14.6µM*
CC1(C)CC(=O)C=C(c2ccc(Oc3ccccc3)cc2)C1=O	1.1	1.2	u	0.5%	-12.5	u
COc1cc(C2c3c(-c4cc(C)cc(C)c4O)n[nH]c3C(=O)N2CCCO)cc(OC)c1OC (stereo not drawn)	-10.0	-4.2	-6.7%	-1.4%	u	-26.5%
Cc1sc2nc(SCCN(C)C)n(-c3ccccc3)c(=O)c2c1-c1ccc(F)cc1	-69.4*	-14.7	18.4µM*	x	-16.6	25.9µM*
Cc1cccc2sc(N(CCN(C)C)C(=O)c3ccc4ccccc4c3)nc12	4.1	-14.3	u	2.2%	-8.6	u
COc1ccc(-c2noc3c2-c2nc(-c4ccccc4F)sc2CC3)cc1	-7.5	2.8	-23.0%	-2.4%	-4.7	u
COc1ccc(C(=O)NCc2nnc(SCC(=O)NCCc3ccccc3)o2)cc1	-6.8	-3.6	-1.9%	3.9%	-2.3	-26.9%
COc1ncc2nc(-c3ccc(F)cc3)c(=O)n(CCc3ccccc3)c2n1	x	x	4.9%	x	x	18.2%
COc1ccc(OC)c(NC(=O)c2cccnc2)c1	26.4	8.5	8.3%	x	-5.2	-5.3%
